Reference: PubChem BioAssay (EPA / NIEHS)
Values joined by “and” are separate entries in the source; they are usually repeats but may differ in a detail not shown here. Equal entries are not always repeated. Results filed as inconclusive are left out. Active and inactive are the calls of the source. Rule for the calls, unless noted: active = hit-call score of the fitted dose curve at least 0.9, where 1 is the maximum; inactive = score below 0.9.

Tests used:
[1] = target: Retinoic acid receptor RXR-alpha (Homo sapiens) (UniProt P19793); test: ATG_RXRa_TRANS: Attagene TRANS-FACTORIAL HepG2 Assay for human Retinoid X Receptor alpha (RXRa) (AID 2283012; active = hit-call score of the fitted dose curve at least 0.9, where 1 is the maximum)
How it was run: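 HepG2 cells transiently transfected with GAL4-UAS reporter units and chimeric RXRa-Gal4 protein, treated 24 h. Reporter mRNA measured by RT-PCR, fluorescent labelling, HpaI digestion and capillary electrophoresis. Induction fitted against DMSO.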

[2] = target: human Retinoid X Receptor beta (RXRb), RXRB (gene 6257) (UniProt P28702); test: ATG_RXRb_TRANS: Attagene TRANS-FACTORIAL HepG2 Assay for human Retinoid X Receptor beta (RXRb) (AID 2283013; active = hit-call score of the fitted dose curve at least 0.9, where 1 is the maximum)
How it was run: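 HepG2 cells were transiently transfected with multiplexed GAL4-UAS reporters and a chimeric RXRb-Gal4 construct, then exposed for 24 h. Reporter mRNA was quantified by RT-PCR, FAM labeling, HpaI digestion and capillary electrophoresis; gain of signal was scored against DMSO.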

[3] = target: human Thyroid Receptor alpha (THRa1), THRA (gene 7067) (UniProt P10827); test: ATG_THRa1_TRANS: Attagene TRANS-FACTORIAL HepG2 Assay for human Thyroid Receptor alpha (THRa1) (AID 2283014; active = hit-call score of the fitted dose curve at least 0.9, where 1 is the maximum)
How it was run: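 Reporter transcript induction, read by capillary electrophoresis of 6-FAM-labelled RT-PCR products, reflects activity of a transfected THRa1-Gal4 fusion in HepG2 liver cells. Cells were dosed for 24 h; activity was fitted in the positive direction against DMSO.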

[4] = read-out: E-selectin (Homo sapiens) (UniProt P16581); test: BSK_3C_Eselectin: BioMAP Diversity Plus: 3C Assay for Eselectin Biomarker Activity (AID 2283015); settings: primary human endothelial cells (HUVEC); actives raise or lower the signal
How it was run: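 ELISA read-out of E-selectin on endothelial monolayers after 24 h chemical treatment. Human umbilical vein primary cells served as the system, with DMSO defining baseline activity for bidirectional fitting.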

[5] = read-out: Interleukin-1 alpha (IL1a), IL1A (gene 3552); test: BSK_BE3C_IL1a: BioMAP Diversity Plus: BE3C Assay for Interleukin-1 alpha (IL1a) Biomarker Activity (AID 2283016); settings: primary human bronchial epithelial cells; actives raise or lower the signal
How it was run: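 Human primary bronchial epithelial cells, 24 h chemical exposure; IL-1a quantified by ELISA, fitted bidirectionally against DMSO. Cytotoxicity assessed in parallel by SRB total-protein staining at the time of measurement.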

[6] = read-out: Monocyte Chemoattractant Protein-1 (MCP1), CCL2 (gene 6347); test: BSK_3C_MCP1: BioMAP Diversity Plus: 3C Assay for Monocyte Chemoattractant Protein-1 (MCP1) Biomarker Activity (AID 2283017); settings: primary human endothelial cells (HUVEC); actives raise or lower the signal
How it was run: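 ELISA read-out of MCP-1 from human umbilical vein endothelial cell cultures harvested 24 h post-dosing. Gain or loss of signal was fitted relative to DMSO.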

[7] = read-out: Monocyte Chemoattractant Protein-1 (MCP1), CCL2 (gene 6347); test: BSK_4H_MCP1: BioMAP Diversity Plus: 4H Assay for Monocyte Chemoattractant Protein-1 (MCP1) Biomarker Activity (AID 2283018); settings: primary human endothelial cells (HUVEC); actives raise or lower the signal
How it was run: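 Human umbilical vein endothelial cells (4H system) exposed to chemicals for 24 h in 96-well format. MCP-1 measured by ELISA; bidirectional fitting against DMSO, with SRB total-protein staining in parallel cultures for cytotoxicity.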

[8] = read-out: Human Leukocyte Antigen - DR isotype (HLADR), HLA-DRA (gene 3122); test: BSK_3C_HLADR: BioMAP Diversity Plus: 3C Assay for Human Leukocyte Antigen - DR isotype (HLADR) Biomarker Activity (AID 2283019); settings: primary human endothelial cells (HUVEC); actives raise or lower the signal
How it was run: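 ELISA readout of surface HLA-DR on human umbilical vein endothelium, taken 24 h after chemical treatment. Gain- and loss-of-signal were both fitted relative to DMSO.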

[9] = read-out: Interleukin-8 (IL8), CXCL8 (gene 3576); test: BSK_3C_IL8: BioMAP Diversity Plus: 3C Assay for Interleukin-8 (IL8) Biomarker Activity (AID 2283020); settings: primary human endothelial cells (HUVEC); actives raise or lower the signal
How it was run: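 Primary human umbilical vein endothelial cells were dosed for 24 h. IL-8 was quantified by ELISA and fitted bidirectionally against DMSO. Cytotoxicity was assessed in parallel cultures by SRB staining at 560 nm.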

[10] = read-out: Monokine induced gamma interferon (MIG), CXCL9 (gene 4283); test: BSK_3C_MIG: BioMAP Diversity Plus: 3C Assay for Monokine induced gamma interferon (MIG) Biomarker Activity (AID 2283021); settings: primary human endothelial cells (HUVEC); actives raise or lower the signal;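 for AC50: MIG protein level measured by immunoassay in the treated endothelial cultures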
How it was run: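 HUVEC primary endothelial cultures dosed with chemical; MIG quantified by ELISA at 24 h. Data fitted bidirectionally against DMSO control, with parallel SRB total-protein staining for cytotoxicity.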

Measured: AC50

human Thyroid Receptor alpha (THRa1), THRA (gene 7067), sequence (P10827 whole entry, looked up, the tested form may be a part): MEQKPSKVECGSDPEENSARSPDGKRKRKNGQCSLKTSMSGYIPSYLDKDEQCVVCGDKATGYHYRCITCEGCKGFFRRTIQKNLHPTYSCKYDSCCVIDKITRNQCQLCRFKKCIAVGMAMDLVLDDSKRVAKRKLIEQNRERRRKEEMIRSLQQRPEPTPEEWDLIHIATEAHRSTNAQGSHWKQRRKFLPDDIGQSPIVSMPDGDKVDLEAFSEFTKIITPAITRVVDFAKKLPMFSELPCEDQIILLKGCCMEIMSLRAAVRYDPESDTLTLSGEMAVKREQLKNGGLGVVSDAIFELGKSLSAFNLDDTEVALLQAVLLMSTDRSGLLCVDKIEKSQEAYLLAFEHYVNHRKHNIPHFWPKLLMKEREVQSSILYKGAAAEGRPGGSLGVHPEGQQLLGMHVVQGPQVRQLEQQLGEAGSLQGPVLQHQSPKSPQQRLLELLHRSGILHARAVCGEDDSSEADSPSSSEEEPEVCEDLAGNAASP
E-selectin (Homo sapiens), sequence (P16581 whole entry, looked up): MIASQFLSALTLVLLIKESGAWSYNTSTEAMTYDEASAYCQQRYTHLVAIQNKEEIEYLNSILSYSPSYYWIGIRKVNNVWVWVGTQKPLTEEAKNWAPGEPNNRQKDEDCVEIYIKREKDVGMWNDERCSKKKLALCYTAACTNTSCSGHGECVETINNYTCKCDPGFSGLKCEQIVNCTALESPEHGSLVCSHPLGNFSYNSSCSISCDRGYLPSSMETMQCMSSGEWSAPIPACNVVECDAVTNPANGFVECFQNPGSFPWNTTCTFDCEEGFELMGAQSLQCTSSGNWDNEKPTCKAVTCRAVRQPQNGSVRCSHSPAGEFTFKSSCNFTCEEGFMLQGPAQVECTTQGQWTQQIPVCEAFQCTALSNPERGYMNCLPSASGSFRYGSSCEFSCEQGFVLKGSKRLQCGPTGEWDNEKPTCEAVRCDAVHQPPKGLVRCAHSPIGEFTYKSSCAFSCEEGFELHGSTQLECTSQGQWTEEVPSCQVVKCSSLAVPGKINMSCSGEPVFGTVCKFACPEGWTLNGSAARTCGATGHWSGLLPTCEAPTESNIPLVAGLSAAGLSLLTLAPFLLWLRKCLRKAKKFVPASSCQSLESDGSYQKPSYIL
Retinoic acid receptor RXR-alpha (Homo sapiens), sequence (P19793 whole entry, looked up, the tested form may be a part): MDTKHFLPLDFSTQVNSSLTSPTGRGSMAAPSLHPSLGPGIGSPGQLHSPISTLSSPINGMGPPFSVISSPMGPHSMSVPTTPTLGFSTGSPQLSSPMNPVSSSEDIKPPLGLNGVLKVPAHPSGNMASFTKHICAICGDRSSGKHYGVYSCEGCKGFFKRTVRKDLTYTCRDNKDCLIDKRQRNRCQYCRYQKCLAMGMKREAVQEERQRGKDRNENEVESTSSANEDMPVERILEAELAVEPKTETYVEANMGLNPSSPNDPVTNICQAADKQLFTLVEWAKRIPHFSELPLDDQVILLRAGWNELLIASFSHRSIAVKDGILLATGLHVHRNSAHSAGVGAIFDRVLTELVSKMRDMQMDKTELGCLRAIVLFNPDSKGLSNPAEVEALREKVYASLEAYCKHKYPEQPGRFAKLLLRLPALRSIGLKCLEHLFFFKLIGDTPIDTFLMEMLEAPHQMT
human Retinoid X Receptor beta (RXRb), RXRB (gene 6257), sequence (P28702 whole entry, looked up, the tested form may be a part): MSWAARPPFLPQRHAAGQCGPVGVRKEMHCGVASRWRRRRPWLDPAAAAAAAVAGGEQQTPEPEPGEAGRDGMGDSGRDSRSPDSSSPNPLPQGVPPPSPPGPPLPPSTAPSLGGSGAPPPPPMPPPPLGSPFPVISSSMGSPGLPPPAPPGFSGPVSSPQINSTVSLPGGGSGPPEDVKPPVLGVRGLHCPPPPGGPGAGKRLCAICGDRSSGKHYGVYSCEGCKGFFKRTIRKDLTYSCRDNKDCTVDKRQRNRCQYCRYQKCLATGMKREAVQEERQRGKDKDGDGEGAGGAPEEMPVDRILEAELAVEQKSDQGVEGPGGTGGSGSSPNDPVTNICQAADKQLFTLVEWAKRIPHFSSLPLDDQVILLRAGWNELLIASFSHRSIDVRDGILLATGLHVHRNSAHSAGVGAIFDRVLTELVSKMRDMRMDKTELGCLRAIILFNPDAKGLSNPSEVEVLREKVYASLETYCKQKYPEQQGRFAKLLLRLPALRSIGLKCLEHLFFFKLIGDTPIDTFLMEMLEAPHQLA

CCN(CC)CCOc1ccc(C(=C(Cl)c2ccccc2)c2ccccc2)cc1
active: [4] 14.3 µM | [5] 18.9 µM | [6] 11.6 µM | [7] 9.04 µM | [8] 7.41 µM | [9] 10.9 µM | [10] 15.1 µM
inactive: [1] | [2] | [3]

CS(=O)(=O)c1ccc([C@@H](C[C@H]2CCC(=O)C2)C(=O)Nc2cnccn2)cc1Cl
not listed: [3]
inactive: all other assays above

CC(=O)O[C@]1(C(C)=O)CC[C@H]2[C@@H]3C=C(Cl)C4=CC(=O)[C@@H]5C[C@@H]5[C@]4(C)[C@H]3CC[C@@]21C
active: [5] 32.8 µM | [8] 33.4 µM
inactive: all other assays above

O=C(O)c1cccnc1
inactive: all assays above

COC(=O)[C@H]1[C@H]2C[C@@H]3c4[nH]c5cc(OC)ccc5c4CCN3C[C@H]2C[C@@H](OC(=O)c2cc(OC)c(OC)c(OC)c2)[C@@H]1OC
inactive: [1] | [2] | [3] | [10]
active: [4] 16.9 µM | [6] 16.9 µM | [7] 5.85 µM | [8] 25.8 µM | [9] 16.9 µM

Nc1nc(Cl)nc2c1ncn2[C@H]1C[C@H](O)[C@@H](CO)O1
not listed: [3]
inactive: all other assays above

CC(=O)O
inactive: all assays above

CCCCCCCCCCCCCCOS(=O)(=O)O
active: [5] 28.1 µM
not listed: [3]
inactive: all other assays above

CCCCc1nc2cccnc2n1Cc1ccc(-c2ccccc2-c2nnn[nH]2)cc1
active: [3] 21.4 µM
inactive: all other assays above

O=NO
not listed: [3]
inactive: all other assays above

CC(=O)[C@@]1(O)CC[C@H]2[C@@H]3CCC4=CC(=O)CC[C@]4(C)[C@H]3CC[C@@]21C
not listed: [3]
inactive: all other assays above

CCCCOC(=O)CCCCC(=O)OCCCC
inactive: all assays above

Cc1cc(SC2=C(O)C[C@@](CCc3ccc(N)cc3)(C(C)C)OC2=O)c(C(C)(C)C)cc1CO
not listed: [3]
inactive: all other assays above

O=[Si]=O
inactive: all assays above

C=CCCCCCCCCCCCC
active: [2] 59.1 µM
not listed: [3]
inactive: all other assays above

O=C1CCCCC1
active: [3] 48.4 µM
inactive: all other assays above

CCc1nc(N)nc(N)c1-c1ccc(Cl)cc1
not listed: [3]
inactive: all other assays above

C=CCc1ccc(OC)c(OC)c1
active: [2] 65.4 µM
not listed: [3]
inactive: all other assays above

NCCOCCOCCN
not listed: [3]
inactive: all other assays above

Nc1nc(=S)c2[nH]cnc2[nH]1
inactive: all assays above

COc1ccc(C(=O)Nc2nc3ccccc3c(NCc3ccccc3)c2C#N)cc1
not listed: [3]
inactive: all other assays above

CN(C)C(=O)NC1(c2ccccc2)CCN(CCC[C@]2(c3ccc(Cl)c(Cl)c3)CCCN(C(=O)c3ccccc3)C2)CC1
active: [1] 3.94 µM | [2] 4.3 µM | [6] 7.06 µM | [9] 7.16 µM
inactive: all other assays above

Oc1ccccc1O
active: [4] 1.73 µM | [6] 4.66 µM | [8] 5.45 µM
not listed: [3]
inactive: all other assays above

CCCCCCC(C=O)=Cc1ccccc1
active: [2] 65.6 µM and 39.1 µM | [4] 37.7 µM | [6] 35 µM | [8] 36.7 µM | [9] 30.1 µM | [10] 36.3 µM
inactive: [1] | [5] | [7]

CCCCCCCCCC[N+](C)(C)[O-]
not listed: [3]
inactive: all other assays above

CC(=O)OC1CC(C)OC(C)O1 (stereo not drawn)
not listed: [3]
inactive: all other assays above

O=C1O[C@H]([C@H](O)CO)C(O)=C1O
inactive: all assays above

CC(C)c1cccc(C(C)C)c1
active: [2] 100 µM
not listed: [3]
inactive: all other assays above

CC(C)(O)c1ccc(CNC(=O)c2cccnc2Oc2ccc(F)cc2)cc1
inactive: all assays above

CCCCCCC(CCCCCCCCCCC(=O)OCC(COC(C)=O)OC(C)=O)OC(C)=O (stereo not drawn)
active: [2] 50 µM | [5] 12.3 µM
not listed: [1]
inactive: all other assays above

C/C=C/C=C/C(=O)O
active: [2] 41.5 µM
not listed: [1]
inactive: all other assays above

CN(C)CCCN1c2ccccc2Sc2ccc(Cl)cc21
active: [4] 33 µM | [5] 31.1 µM | [6] 30.4 µM | [7] 4.5 µM | [8] 29.1 µM | [9] 20 µM | [10] 32.2 µM
inactive: [1]

O=C1NC(=O)C(c2ccccc2)(c2ccccc2)N1
not listed: [2] | [3]
inactive: all other assays above

CCOCCOCCO
not listed: [2] | [3]
inactive: all other assays above

CCC(C)N(C)C(=O)c1cc2ccccc2c(-c2ccccc2Cl)n1 (stereo not drawn)
not listed: [2] | [3]
inactive: all other assays above

CC(=O)CC(c1ccccc1)c1c(O)c2ccccc2oc1=O (stereo not drawn)
not listed: [2] | [3]
inactive: all other assays above

CC(C)OC(=O)C(C)(C)Oc1ccc(C(=O)c2ccc(Cl)cc2)cc1
active: [2] 26.9 µM | [6] 30.2 µM | [7] 25.3 µM | [8] 14.2 µM | [9] 14.1 µM
inactive: [1] | [4] | [5] | [10]

NC1CCCCC1
not listed: [1]
inactive: all other assays above

Cc1c(C)c2c(c(C)c1O)CCC(C)(COc1ccc(CC3SC(=O)NC3=O)cc1)O2 (stereo not drawn)
active: [4] 30.3 µM | [5] 29.3 µM | [6] 30.6 µM | [7] 9.95 µM | [9] 20 µM | [10] 34.2 µM
inactive: [1]

CSc1ccc(Oc2ccc(S(N)(=O)=O)cc2CN(C)C)cc1C
not listed: [2] | [3]
inactive: all other assays above

CC(N)=O
not listed: [2]
inactive: all other assays above
